High-throughput results (PubChem)
An excerpt weighted towards active compounds, which were near 3.3% of everything screened.
Cardio protect = modulators protecting cardiomyocytes from myocardial damage; H9c2 cardiomyocytes, H2O2 injury protection, ATPLite, 2 h; protection from H2O2 cell death, % at 20 µM; actives 0.63% (n = 360,000); AID 588492;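 active = compounds giving at least 50% protection of heart cells from peroxide-induced death in the single-dose screen, raw or plate-pattern-corrected value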;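 note: 0% = DMSO wells with peroxide and 100% = DMSO wells without peroxide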
Cl transport mod = modulators of human KCC2 chloride dependent transport | actives 2.2% (n = 190,000) | AID 1456 | KCC2 cells, thallium flux FluoZin-2 fluorescence | B-score of Tl+ flux slope (higher = more flux/activation; lower = inhibition) at 10 µM | Q9H2X9;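 active = thallium flux slope and its plate-corrected score both differing from the plate sample mean at a set confidence after two filtering rounds, in either direction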;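 note: slope of fluorescence scaled to starting intensity during 10 to 20 s after thallium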
PHOSPHO1 block = blocks human PHOSPHO1 phosphatase activity; recombinant PHOSPHO1, absorbance phosphatase assay; inhibition, % at 13.3 µM; actives 1.1% (n = 290,000); AID 1565; in the data active = inhibition above about 60%
Calb FLC = C. albicans growth modulation with fluconazole; C. albicans CaCi-2 (fluconazole-resistant clinical isolate) + fluconazole, Alamar Blue growth, 48 h; actives 0.57% (n = 300,000); growth inhibition, % (concentration not given with the values);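 active = growth inhibition above about 58% in most replicates, limit read from the data, passing the limit was not always enough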;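 note: all wells also contain fluconazole at 8 µg/ml as a sub-toxic cotreatment; 0% = median of DMSO wells and 100% = median of geldanamycin control wells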
Efflux pump inh = inhibitors of Candida antifungal efflux pumps expressed in yeast. AID 485275. S. cerevisiae Candida pump triplex, Nile Red efflux. actives 0.44% (n = 330,000). inhibition, % at 10 µM;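 active = plate passing quality check with inhibition over a set limit, or well fluorescence over plate mean plus 4 SD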;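 note: Nile Red retained in pooled yeast measured as flow cytometry median fluorescence; 0% = buffer negative control and 100% = Enniatin B positive control; higher means more Nile Red kept so more efflux inhibition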
* hit, by the source's call; i = inactive; ? = inconclusive; · = no result given; ! = a repeat was not active.

SMILES	Cardio protect	Cl transport mod	PHOSPHO1 block	Calb FLC	Efflux pump inh
Cc1csc(/C(=N/OC(=O)c2ccco2)C(N)=O)n1	10.0	0.254	-2.8	0.2	0.2
CSCc1nnc(NC(=O)c2ccc(S(=O)(=O)N(CC(C)C)CC(C)C)cc2)o1	·	2.57	35.4	-30.8	·
O=C(CCCCC(=O)Nc1c(I)cc(I)c(C(=O)O)c1I)Nc1c(I)cc(I)c(C(=O)O)c1I	-2.5	·	·	·	-0.1
O=C(NCc1ccco1)/C(=C\c1ccc(F)cc1)NC(=O)c1ccco1	0.5	·	26.5	3.8	0.1
CCN(Cc1ccccc1)C(=O)CN1C(=O)COc2ccc(S(=O)(=O)NC3CCCC3)cc21	1.5	·	62.9*	-1.2	-0.1
COc1ccccc1N(CC(=O)NC(C)(C)C)C(=O)CCC(=O)Nc1nccs1	0.5	·	49.6	5.1	-0.1
Cc1[nH]n(-c2ccccc2)c(=O)c1/C=N/c1nn[nH]n1	1.1	0.632	28.1	0.5	-0.1
O=c1[nH]cc(N=Cc2cc([N+](=O)[O-])ccc2O)c(=O)[nH]1	·	·	29.1	93.3*	0.0
CC(C)CCN(C(=O)CNC(=O)c1ccco1)C(C(=O)NC1CCCCC1)c1ccco1 (configuration not stated)	51.8*	0.277	-30.9	7.2	0.3
N#C/C(=N\Nc1ccc(Cl)cc1)C(=O)c1ccccc1	-20.3	-3.46*	5.5	25.7	-0.4
COc1ccc(C=CC(=O)c2ccc(OC)c(OC)c2)cc1O	15.4	·	·	·	·
S=c1nc(C2CC2)[nH]c2ccccc12	25.4	32.3*	-10.1	5.7	-0.1
CN1CC2([N+](=O)[O-])CC=C(OCCO)C([N+](=O)[O-])(C1)C2 (configuration not stated)	0.8	-0.586	-3.9	113.4*	0.0
CCCNC(=O)c1c(N)n(-c2cccc(OC)c2)c2nc3ccccc3nc12	54.6*	-0.329	13.8	?	0.4
CCOC(=O)CNS(=O)(=O)c1cc(-c2n[nH]c(=O)c3ccccc23)ccc1C	60.6*	·	-12.7	7.1	·
O=C(Nc1ccc(NC(=O)C2CCCCC2)nc1)c1ccccn1	-9.0	-0.837	62.9*	-5.0	0.0
CCOC(=O)C1CCN(S(=O)(=O)c2c[nH]c(=O)[nH]c2=O)CC1	-1.5	·	·	-6.0	0.0
C=CCc1c(C)c(C#N)c2nc3ccccc3n2c1NCCN(C)C	15.3	·	9.1	91.2*	0.2
COc1cccc(C(=O)Nc2nc(-c3ccccc3)c(-c3ccccc3)o2)c1	11.0	28.7*	-2.0	-13.0	0.0
CCN(C[C@H]1N[C@@](CC)(C(=O)OC)[C@H]2C(=O)N(Cc3ccccc3)C(=O)[C@@H]12)C(=O)c1ccc(C(C)(C)C)cc1	63.4*	·	·	·	0.2
O=C(Nc1ccccn1)C1CCCN(c2ncnc3c2nc2n3CCCCC2)C1 (configuration not stated)	6.1	·	32.4	7.4	-0.1
C=CCn1c(SCC(=O)c2ccc(O)c(O)c2)nnc1-c1cccc(C)c1	42.5	·	·	·	-0.1
COc1ccccc1OCc1ccc(C(=O)Nc2cc(OC)c(OC)c(OC)c2)o1	17.3	·	23.9	-2.4	-0.1
Cc1[nH]c(=O)[nH]c(=O)c1S(=O)(=O)Nc1ccc(F)cc1F	-7.1	·	34.0	14.7	1.0
CC1CCCN(S(=O)(=O)c2ccc(C(=O)Nc3nnc(-c4ccccc4Cl)o3)cc2)C1 (configuration not stated)	29.6	21.1*	10.4	-5.6	0.0
SMILES	Cardio protect	Cl transport mod	PHOSPHO1 block	Calb FLC	Efflux pump inh
O=C(Nc1nnc(-c2ccco2)s1)C1CCCCC1	-4.6	0.664	75.4*	-7.7	-0.2
COc1cccc(-c2sc3ccccc3c2-c2ccc(OCCN3CCCC3)cc2)c1	-12.2	·	·	·	0.5
C=CCc1cccc(C2Nc3ccccc3C(=O)N2O)c1O (configuration not stated)	8.3	13.3*	37.9	-1.7	-0.1
C=CCNC(=S)Nc1nc2c(cc1C(=O)OCC)CCCC2	-8.8	63.1*	-9.3	-29.9	0.0
COC(=O)c1cccc(C23CC4(C2)[C@H](CN(Cc2cccnc2)[C@@H]4c2ccccc2)C3c2ccc(Cl)nc2)c1 (some centres not stated)	7.9	0.0318	22.1	8.6	-0.1
COc1ccccc1-c1n[nH]c(=S)n1-c1ccccc1	-1.5	·	89.4*	9.8	0.0
COc1cccc2c(=O)c(SC(F)(F)C(F)C(F)(F)F)c(C)[nH]c12 (configuration not stated)	2.6	·	-1.6	-5.5	0.1
Cc1cc(C)c2c(=O)cc(C(F)(F)F)oc2n1	0.4	-0.126	32.2	21.3	0.0
CC(=O)C1=C(C)NC(SCC(N)=O)=C(C#N)C1c1ccco1 (configuration not stated)	7.0	-0.202	-53.8	0.2	0.0
COc1ccccc1C(=O)CSc1n[nH]c(N)n1	1.4	-1.81	79.7*	13.6	-0.1
CCOc1ccc(N(CC(=O)N/N=C/c2ccccn2)S(=O)(=O)c2ccc(Cl)cc2)cc1	56.2*	·	26.5	-5.1	-0.2
O=C(N/N=C/c1cccnc1)c1cc2ccccc2o1	1.5	0.342	4.9	-4.1	0.0
COc1cc(NC(=O)COc2cc(C)cc3oc(=O)cc(C)c23)cc(OC)c1OC	2.6	·	·	·	·
Oc1ccc(C2CNCc3sccc32)cc1O (configuration not stated)	53.9*	·	·	·	-0.2
COc1ccc2[nH]c(=O)c(CN(C3CCCCC3)C(c3nnnn3Cc3ccco3)C(C)C)cc2c1 (configuration not stated)	94.8*	-0.181	37.0	-2.1	0.7
O=C(CSc1nnc(C2CC2)n1C1CC1)c1cccs1	20.0	·	·	·	-0.3
Cc1ccc(Nc2cc(C)nn2-c2nc(C)cc(=O)[nH]2)cc1	41.3	·	28.4	79.9*	-0.3
COc1cc2c(cc1O)CC[n+]1cc3c(OC)c(OC)ccc3cc1-2	-0.9	0.147	-3.8	99.1*	-0.2
COc1ccc(OC)c(C2CC(=O)N3CN(c4ccccc4F)CSC3=C2C#N)c1 (configuration not stated)	-0.6	·	85.7*	-0.5	-0.1
COc1cc(/C=N/NC(=O)C(=O)NCc2ccco2)cc(Br)c1O	10.0	-1.21	85.0*	13.7	0.0
CCn1c(SCC(=O)NCCc2ccccc2)nc2c([nH]c3ccccc32)c1=O	-10.7	·	38.1	·	0.7
COc1ccc(N2CCN(C(=O)CSc3nnc(-c4ccc5[nH]c(C)c(C)c5c4)o3)CC2)cc1	-4.1	·	63.6*	-13.9	0.0
Cc1ccc(CNC(=O)c2ccc(N3CCC4(CC3)CC(c3ccccc3)=NO4)c(NC(=O)c3ccco3)c2)cc1	2.5	·	-1.7	15.8	0.0
Cc1sc2nc(SCC(=O)c3cc(C)n(CC4CCCO4)c3C)n(C(C)C)c(=O)c2c1C (configuration not stated)	6.0	·	78.9*	-5.4	0.1
CNc1nc2cccnc2s1	-5.0	-0.0247	26.8	-0.5	-0.2
Cc1nc(NC(=O)c2cc3c(C)nn(-c4ccccc4)c3s2)sc1C(=O)Nc1ccccc1	64.5*	-0.0469	-7.4	-2.4	0.4
COc1ccc(Nc2nc(-c3sc(N)nc3C)cs2)cc1	0.9	-0.734	68.3*	?	0.1
Cc1cc2oc(=O)cc(CN(C)Cc3ccccc3Cl)c2cc1C	-10.2	·	41.6	7.0	0.0
Cc1ccc(Cl)cc1Nc1nc(-c2sc(NC(=O)c3ccco3)nc2C)cs1	1.6	-0.31	41.6	7.6	·
